Screening results deposited in PubChem by National Center for Advancing Translational Sciences (NCATS).
Tau fibril ThT – inhibitors of human tau fibril formation, thioflavin T binding. P10636. recombinant tau K18 P301L, heparin-induced fibrillization, ThT fluorescence. hit rate 2.1% among 270,000. AID 1460. Potency, µM (top dose mostly 57.4 µM), usual class: inhibitors; also: nearly all actives have a fitted effect of over 55% in size
Target sequence (P10636 561-689 P618L limits assumed): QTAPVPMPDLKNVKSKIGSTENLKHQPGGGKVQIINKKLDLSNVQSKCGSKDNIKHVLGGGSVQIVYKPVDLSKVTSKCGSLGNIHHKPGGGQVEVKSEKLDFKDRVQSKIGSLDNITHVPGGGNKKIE
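Recombinant human tau K18 fragment […] carrying P301L, 15 uM unlabeled plus 0.24 uM Alexa 594-labeled, was fibrillized with 20 uM heparin in 100 mM sodium acetate pH 7 for 6 hr at 37 C; 30 uM ThT fluorescence read after 1 hr.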
Tau fluor cs – counter-screen for tau fibril formation inhibitors; tau K18 P301L Alexa594 fluorescence, heparin fibrillization; AID 1463; Potency, µM (doses to about 57.7 µM); hit rate 0.93% among 280,000; also: nearly all actives have a fitted effect of over 55% in size
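Human tau K18 P301L (15 uM unlabeled, 0.24 uM Alexa 594-labeled) in 100 mM sodium acetate pH 7 with 20 uM heparin, 6 hr at 37 C. ThT 30 uM added, 1 hr ambient; Alexa 594 FP and total fluorescence read at 555/632 nm.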
HttQ103 aggreg – reduces HttQ103-GFP aggregates in PC12 cells; Potency, µM (doses to about 46.1 µM), actives largely listed as inhibitors; hit rate 1.1% among 220,000; PC12 HttQ103-GFP aggregates, Acumen cytometry, 40 h; also: nearly all actives have a fitted effect of over 60% in size
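Steps: seed 1500 PC12 HTTQ103-GFP cells/well; add tebufenozide, 100 nM final; add compound titration; add ATPLite reagent; quantify GFP aggregates by laser scanning cytometry.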
HTT cytoprotect – cytoprotection in Huntington HTT-Q103 PC12 cell model | PC12 HTT-Q103 induced, cytoprotection, ATP luminescence, 40 h | hit rate 0.14% among 230,000 | AID 1471 | Potency, µM (highest dose often 56.4 µM), most hits filed as activators; also: nearly all actives have a fitted effect of over 45% in size
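Compounds were screened for protection of PC12 cells against cell death after tebufenozide induction (100 nM final) of mutant Huntingtin exon 1 (Q103) fused to GFP.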
Tau fibril FP – blocks human tau fibril formation measured by polarization; K18 P301L tau heparin fibrillization, Alexa594 FP, 6 h; Potency, µM (top dose mostly 57.7 µM), most hits filed as inhibitors; hit rate 0.39% among 280,000; AID 1468; also: nearly all actives have a fitted effect of over 55% in size
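FP of Alexa 594-tau after heparin (20 uM) induction. Substrate: human K18 P301L, 15 uM unlabeled, 0.24 uM labeled. Buffer 100 mM sodium acetate pH 7. 6 hr, 37 C.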
Hits are given with their value; i = inactive; ? = inconclusive; nt = no result given; ! = a repeat was not active; [ ] = dose if it differs, or a comment. Hits are enriched below; roughly 3.7% of the tested compounds scored in any of these assays. Calls follow the shape of the dose curve; as a rule, active = well fitted curve in the direction sought with a large enough effect; inconclusive = small, poorly fitted or top-dose-only effect, or another doubt; inactive = no such curve, though single readings can be large; an effect the other way counts as inactive or inconclusive.

SMILES	Tau fibril ThT	Tau fluor cs	HttQ103 aggreg	HTT cytoprotect	Tau fibril FP
Nc1nc(-c2c[nH]c3ccccc23)cs1	16µM	16µM[quencher]	i	i	?
Cc1cc[n+](C2=C([O-])c3ccccc3C(=O)/C2=N\S(=O)(=O)c2cccs2)cc1C	?	i	10µM	i[10 µM]	i
CC1CCc2nc(N)c(C#N)c(-c3cccnc3)c2C1 (stereo not given)	i	i	2µM	i[10 µM]	i
COc1ccc(Oc2cnc3ccccc3n2)cc1	i	i	11µM	i	i
CCOc1ccccc1CNC(=O)c1ccc2c(c1)sc1nc(-c3cccc(OC)c3)cn12	i	i	nt	nt	i
CCOC(=O)c1ccc(NC(=O)N2CCN(c3ccccn3)CC2)cc1	?	i	0.56µM	i	i
COC(=O)C1(C(=O)OC)C[C@H]2CON=C2[C@H]1c1ccccc1	i	i	nt	i	?
Cc1ccc(NS(=O)(=O)c2ccc(C(=O)N3CCN(c4ccccn4)CC3)cc2)cc1	i	i	11µM	i	i
CCCOCc1ccc(O)c2ncccc12	i	i	i[9.22 µM]	i[10 µM]	i
CC(=O)c1ccc(N2CCN(c3ccc(S(=O)(=O)NCCCN(C)C)cc3[N+](=O)[O-])CC2)cc1	10µM	i	?	i	i
Clc1ccc2c(c1)C(N1CCNCC1)=Nc1ccccc1O2	i	i	i	0.35µM!	i
COc1ccc(-c2noc(CSc3nnc(-c4ccc(Cl)cc4)n3C)n2)cc1OC	?	i	nt	nt	i
COc1ccc(Nc2ncnc3c2cnn3-c2ccccc2)cc1OC	?	?	i	i[10 µM]	?
CNC(=S)N(CCc1c(C)[nH]c2ccc(Cl)cc12)Cc1cccs1	i	15.8µM[quencher]	?	i	?
COc1ccc(Cn2c(CO)cnc2SCc2ccc(C)cc2)cc1	i	i	nt	nt	i
COc1ccc(S(=O)(=O)Nc2cccc(-c3ccc(N4CCC(C)CC4)nn3)c2)c(OC)c1	i	i	nt	nt	i
CCN(CC)CCNc1ncnc2c1[nH]c1ccc(OC)cc12	i	i	i	i	i
Cc1ccc(NC(CNS(=O)(=O)c2ccc(Cl)cc2)c2ccccc2)cc1 (stereo not given)	i	4.47µM[quencher]	i	i	i
Nc1ncnc2c1ncn2[C@H]1O[C@@H](C(=O)O)[C@@H](O)[C@H]1O	nt	nt	nt	i[10 µM]	nt
CCC(=O)Nc1ccc(Cl)c(-c2nc3ccccc3[nH]2)c1	i	i	nt	nt	i
Cc1ccc(C)n1-c1ccc(N2CCOCC2)cc1	8.9µM	i	?	i	i
Cc1nc(COC(=O)c2cc(O)c3ccccc3c2O)cs1	25µM	?	i	i	?
CCCSc1ncc(Cl)c(C(=O)Nc2sc3c(c2C(=O)NCC)CCCC3)n1	i	i	nt	nt	i
COc1ccccc1NC(=O)c1cc2ccccc2o/c1=N\O	?	i	i	i	i
CC(C)(C)c1c2c(c(C(C)(C)C)c3c1OCN(Cc1ccccc1)C3)OCN(Cc1ccccc1)C2	nt	nt	nt	i[10 µM]	nt
SMILES	Tau fibril ThT	Tau fluor cs	HttQ103 aggreg	HTT cytoprotect	Tau fibril FP
O=C(COc1ccccc1-c1nc(-c2ccccc2)no1)Nc1ccc([N+](=O)[O-])cc1	i	i	nt	nt	i
Cc1cc(=O)oc2cc(Oc3ncccc3[N+](=O)[O-])ccc12	i	i	i	i	i
CC(N=Cc1cccc(O)c1O)c1ccccc1 (stereo not given)	5.01µM	?	i	i	?
Cc1cc(C)cc(NC(=S)NCc2ccc3[nH]c4c(c3c2)CCCC4)c1	?	10µM[quencher]	?	nt	?
Cc1[nH]c2ccccc2c1C(=O)CSC(=S)N1CCCCC1	?	22µM[quencher]	i	nt	40µM
CCn1c(SCC(=O)N/N=C/c2ccc(C)o2)nnc1-c1ccc(C(C)(C)C)cc1	i	i	i	i[10 µM]	i
COc1ccc(/C=C/C(=O)Nc2ccc3nc4c(c(Nc5ccc(OC)c(OC)c5)c3c2)CCCC4)cc1	25µM	16µM[quencher]	nt	nt	i
Cc1ccc(/C=N/c2sc3c(c2C#N)CCCCC3)o1	?	i	i	i	i
COc1ccccc1NC1=C(N2CCCCC2)C(=O)c2ccccc2C1=O	13µM	?	13µM	i[10 µM]	?
O=C(O)c1c2c(c(O)c3c1CN(C1CCCCC1)CO3)OCN(C1CCCCC1)C2	nt	nt	nt	i[10 µM]	nt
COc1ccc(C(=O)Nc2ccc(Cl)c(S(=O)(=O)Nc3ccccc3OC)c2)cc1	i	?	?	i[10 µM]	?
CCc1ccc(CNC(=O)CCn2c(=O)c3cccn3c3ccc(F)cc32)cc1	i	i	nt	nt	i
COC(=O)CCCC1=CC2=CC(=O)C(C)(OC(=O)c3cccs3)C(=O)C2=CN1Cc1ccc2c(c1)OCO2 (stereo not given)	13µM!	i[11.6 µM]	i[9.22 µM]	i[10 µM]	?
O=C(NCCNc1ccc(Cl)cc1[N+](=O)[O-])c1cccnc1	?	i	i	i	i
O=C(NCCc1ccccc1Cl)c1cc2ccccn2n1	i	i	nt	nt	i
CC(=O)c1coc2c1cc(O)c1ccccc12	?	i	i	i	i
Oc1ccc(/C=N/Nc2cccc3cccnc23)c(O)c1	6.3µM	7.9µM[quencher]	?	i[10 µM]	i
CCCC(=O)NC(c1ccccc1OC)c1ccc2cccnc2c1O (stereo not given)	i	i	?	i[10 µM]	i
Cc1ccc(NC(=O)c2ccc(F)c(S(=O)(=O)NCCc3ccccc3)c2)cc1F	i	7.1µM[quencher]	nt	nt	25µM
Cc1ccc(N=c2c([N+](=O)[O-])nn(-c3ccc4c(c3)OCCO4)n2O)cc1F	?	?	i	i	i
COC(=O)CCC(=O)OC1(C)C(=O)C2=CN(C3CCCC3)C(c3ccc(OC)cc3)=CC2=C(Br)C1=O (stereo not given)	16µM	i[11.6 µM]	i[9.22 µM]	i[10 µM]	?
COc1ccc(-c2ccc(/C=C3/C(=N)N4C(C)=CSC4=NC3=O)o2)c([N+](=O)[O-])c1	2.24µM	?	i	?	i
CCCCC/C=C/C=C1/C(=O)C=C[C@@H]1C/C=C\CCCC(=O)O	16µM!	i	nt	?	?
CCn1c2ccc(Cl)cc2c2nc3ccccc3nc21	15.8µM	i	i	i	i
CC(C)c1ccc(NC(=O)Cn2cc(S(=O)(=O)Cc3ccccc3Cl)c3ccccc32)cc1	i	?	nt	nt	?
SMILES	Tau fibril ThT	Tau fluor cs	HttQ103 aggreg	HTT cytoprotect	Tau fibril FP
O=C(Nc1nnc(C(F)(F)F)s1)C1COc2ccccc2O1 (stereo not given)	i	i	25.1µM	i	i
Cc1nc(N2CCN(c3ccccc3)CC2)c2c3c(sc2n1)CCC3	?	i	?	i	i
COc1cc(/C=N/NC(=O)Cc2c[nH]c3ccccc23)cc(OC)c1OC	i	i	i	i	i
C[C@H](NC(=O)c1ccc(Cl)c(Cl)c1)c1ccc(-c2ccccc2)cc1	nt	nt	nt	i[10 µM]	nt
CC(=O)OCC1OC(C#Cc2ccc(C)cc2C)C=CC1OC(C)=O (stereo not given)	?	i[11.6 µM]	nt	i[10 µM]	i[11.6 µM]
CC(C)CC(=O)Nc1cccc(-c2nc3ccccc3[nH]2)c1	i	i	i[9.22 µM]	i[10 µM]	i
COc1ccccc1C1CCN(c2ccc(CO)cc2[N+](=O)[O-])CC1	14µM	?	i[9.22 µM]	i[10 µM]	i
